In all, about 110,000 compounds were measured (“z-score”: median about -0.1, highest 2% from about 2 on). The entries come from a sample that favours the highest values as a whole. Calls of active or inactive are those of the source.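 Rule for the calls: active = z-score in the third read window above 3 or below -3; inactive = the rest.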
Target: Metabotropic glutamate receptor 8 (Rattus norvegicus) (UniProt P70579)
Test: mGluR8 Gi/Go-coupled signaling modulation – cell-based, rat, thallium flux, HTS, primary screen (AID 488969)
Details: HEK293 rat mGluR8, GIRK (G protein-gated inwardly rectifying potassium channel) thallium flux, FluoZin2; at 10 µM; stronger effect = higher value; submaximal glutamate (EC20) added with thallium

Chain of Metabotropic glutamate receptor 8 (Rattus norvegicus) (P70579 whole entry, looked up): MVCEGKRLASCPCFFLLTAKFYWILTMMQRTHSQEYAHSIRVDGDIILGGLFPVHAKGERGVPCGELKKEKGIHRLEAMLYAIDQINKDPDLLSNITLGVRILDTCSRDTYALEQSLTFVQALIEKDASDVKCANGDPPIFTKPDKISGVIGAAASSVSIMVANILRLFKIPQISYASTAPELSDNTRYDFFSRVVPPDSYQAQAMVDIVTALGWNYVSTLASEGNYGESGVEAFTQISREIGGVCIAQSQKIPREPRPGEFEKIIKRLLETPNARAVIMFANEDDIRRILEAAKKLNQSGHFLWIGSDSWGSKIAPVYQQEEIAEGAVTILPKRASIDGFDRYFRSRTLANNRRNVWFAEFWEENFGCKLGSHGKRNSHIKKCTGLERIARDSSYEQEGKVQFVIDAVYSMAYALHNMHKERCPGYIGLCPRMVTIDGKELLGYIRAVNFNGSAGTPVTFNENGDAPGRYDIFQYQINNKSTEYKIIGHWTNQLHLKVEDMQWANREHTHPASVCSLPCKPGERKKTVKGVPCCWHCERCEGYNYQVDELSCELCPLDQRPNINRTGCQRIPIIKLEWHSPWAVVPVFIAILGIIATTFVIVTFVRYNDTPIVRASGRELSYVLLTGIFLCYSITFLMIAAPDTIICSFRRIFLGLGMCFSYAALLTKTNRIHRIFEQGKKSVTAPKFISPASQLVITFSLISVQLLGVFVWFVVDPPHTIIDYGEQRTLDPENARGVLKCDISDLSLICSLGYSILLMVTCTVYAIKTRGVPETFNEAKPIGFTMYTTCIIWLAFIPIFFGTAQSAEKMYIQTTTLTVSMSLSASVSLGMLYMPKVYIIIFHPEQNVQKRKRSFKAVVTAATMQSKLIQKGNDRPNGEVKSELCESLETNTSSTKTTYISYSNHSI

Going from `CS(=O)(=O)Nc1ccc(C(=O)NC2CCCC2)cc1` to `CCC1CCCCN1C(=S)Nc1ccc(C(C)=O)cc1` (centres undefined), the z-score falls from -0.00695 to -0.196.

First: COc1ccc(OC)c(/C=N/NC(=O)CN2CCSCC2)c1
Second: COC(=O)[C@H](C)NC(=O)Nc1cc(OC)ccc1OC
The z-score of the first is higher: 0.045 for the first, -0.238 for the second.

Going from `CCn1cc(C(=O)NC(=S)Nc2sc3c(c2C(=O)OC)CCCCCC3)cn1` to `CCOCC(=O)Nc1nnc(C2CCCCC2)s1`, the z-score rises from -0.247 to 0.0573.

Compared with `CCn1nnc(NC(=O)c2cccnc2Cl)n1`, `COc1ccc(NC(=O)CSc2nnc(Cn3cnc4ccccc43)n2C)cc1` is higher in z-score: -0.48 for the first, 0.66 for the second.

First: C/C(=N/NC(=O)c1ccc2c(c1)OCO2)c1ccc(NC(=O)C(F)(F)F)cc1
Second: C/C(=N/NC(=O)c1ccc2c(c1)OCO2)c1cccc(NC(=O)C(C)(C)C)c1
The z-score of the first is higher: -0.151 for the first, -0.191 for the second.

First: C/C(=N\NC(=S)Nc1ccc(F)cc1)C1CC1
Second: Fc1ccc(NC(=S)N2CCCc3ccccc32)cc1
The z-score of the first is lower: -0.155 for the first, -0.143 for the second.

Compared with `C/C(=N\NC(=O)c1ccccc1)c1ccc2c(c1)OCO2`, `O=C(Nc1ccc2c(c1)OCCO2)c1ccc2nccnc2c1` is higher in z-score: -0.195 for the first, 0.215 for the second.

Going from `COc1nc(N/N=C/c2cc3c(cc2Br)OCO3)nc(N2CCOCC2)n1` to `CCOC(=O)C1CCN(c2c(Nc3ccc4c(c3)OCCO4)c(=O)c2=O)CC1`, the z-score rises from -0.297 to -0.277.

First: Cc1c(N=C2SCC(=O)N2/N=C/c2ccccc2)c(=O)n(-c2ccccc2)n1C
Second: Cc1cc(C)n(C(=O)CNC(=O)C(c2ccccc2)c2ccccc2)n1
The z-score of the first is higher: -0.023 for the first, -0.473 for the second.

Going from `CSc1nc2ccc(NC(=O)c3nn(C(C)C)c(=O)c4ccccc34)cc2s1` to `CN(CCC#N)C(=O)Cn1nc(Cc2ccncc2)c2ccccc2c1=O`, the z-score rises from -0.391 to 1.89.

Going from `Cc1ccc(SCc2cc(-c3ccc(Cl)cc3)on2)cc1` to `Cc1ccc(CN2C(=O)CCSc3ccc(Cl)cc32)cc1`, the z-score falls from 0.048 to -0.054.

Compared with `CCOc1ccc(-c2[nH]ncc2-c2csc(C)n2)c(O)c1`, `Cc1cccc(-n2c(C)n[nH]c2=S)c1` is higher in z-score: -0.285 for the first, -0.139 for the second.

Compared with `O=C(N/N=C1\CCCc2ccccc21)c1ccc([N+](=O)[O-])cc1`, `COc1ccc(C(=O)N2CCCc3ccccc32)cc1` is lower in z-score: 1.47 for the first, -0.672 for the second.

Compared with `O=C(c1cncc(Br)c1)N1CCCc2ccccc21`, `CC(=O)N1CCCc2ccccc21` is higher in z-score: 0.0197 for the first, 0.0326 for the second.

First: CC1CN(C(=S)NC(=O)c2ccc([N+](=O)[O-])cc2)CC(C)O1 (centres undefined)
Second: O=C(NC(=S)N1CCOCC1)c1ccc([N+](=O)[O-])cc1
The z-score of the first is lower: 0.605 for the first, 0.875 for the second.

First: CC(=O)Nc1ccccc1C(=O)N1CCc2ccccc21
Second: O=C(c1ccccc1)N1CCc2ccccc21
The z-score of the first is higher: 1.03 for the first, 0.518 for the second.

Compared with `O=C(NN1c2ccccc2CCc2ccccc21)c1ccccc1Br`, `O=C(Nc1ccccc1)N1CCc2ccccc21` is lower in z-score: -0.0618 for the first, -0.39 for the second.

First: Clc1ccc(-c2n[nH]c3c2CCC3)c(Cl)c1
Second: Cc1ccc2c(c1)c1c(n2CC(O)CN2C(=O)CNC2=O)C(=O)CCC1 (centres undefined)
The z-score of the first is higher: 0.0993 for the first, 0.0317 for the second.

First: O=C(CCS(=O)(=O)c1cccc2nsnc12)NCc1ccccc1Cl
Second: Cc1cccc(Cn2c(C(C)O)nc3ccccc32)c1 (centres undefined)
The z-score of the first is higher: 0.429 for the first, -0.101 for the second.

First: COc1ccccc1N1CCN(C(CNC(=O)c2ccco2)c2cccnc2)CC1 (centres undefined)
Second: COc1ccccc1C(=O)NC(=S)N1CCCc2ccccc21
The z-score of the first is higher: 1.2 for the first, -0.0293 for the second.

First: CN(/N=C/c1ccc(O)cc1O)c1nc(-c2ccccc2)cc(-c2ccccc2)n1
Second: Cc1cc([N+](=O)[O-])cc(C)c1OCC(=O)N/N=C/c1ccc(OC(=O)c2ccccc2)cc1
The z-score of the first is higher: 0.141 for the first, -0.0495 for the second.

First: COc1cc(C(=O)OCC(=O)Nc2ccc3c(c2)OC(F)(F)O3)ccc1OCc1c(C)noc1C
Second: COc1cc(/C=N/NC(=O)COc2c(C)cc([N+](=O)[O-])cc2C)ccc1OC(=O)c1ccccc1
The z-score of the first is higher: -0.513 for the first, -0.81 for the second.

Going from `CC(C)[C@H](NC(=O)c1ccccc1)C(=O)N1CCc2ccccc21` to `S=C(c1ccccc1)N1CCCc2ccccc21`, the z-score falls from -0.0295 to -0.863.

First: O=C(CCC(=O)N1CCc2ccccc21)N1CCc2ccccc21
Second: O=C(C(=O)N1CCCc2ccccc21)N1CCCc2ccccc21
The z-score of the first is lower: -0.329 for the first, 0.0396 for the second.

First: COc1ccc(NC(=O)N2CCc3ccccc32)cc1
Second: Cc1ccc(NC(=O)N2CCc3ccccc32)cc1
The z-score of the first is lower: 0.323 for the first, 1.99 for the second.

First: CC12CCC(C(=O)N3CCc4ccccc43)(CC1=O)C2(C)C (centres undefined)
Second: CC12CCC(C(=O)N3CCCc4ccccc43)(OC1=O)C2(C)C (centres undefined)
The z-score of the first is higher: 0.155 for the first, -0.143 for the second.

Going from `O=C(c1ccco1)N1CCN(Cc2nc3ccccc3c(=O)n2-c2ccc(F)cc2)CC1` to `CC(=O)N1CCN(CC(O)COc2ccc(OCc3ccccc3)cc2)CC1` (centres undefined), the z-score falls from 0.209 to 0.0259.

First: COc1cc2[nH]c(=S)nc(NCC3CCCO3)c2cc1OC (centres undefined)
Second: Cc1cc2ccccc2c(=O)n1CC(=O)NCC1COc2ccccc2O1 (centres undefined)
The z-score of the first is higher: 0.919 for the first, 0.0188 for the second.

Going from `COc1cccc(N2CCN(CC(=O)C34CC5CC(CC(C5)C3)C4)CC2)c1` to `CCOc1ccc2[nH]cc(C(=O)N3CCN(C4CCCCC4)CC3)c(=O)c2c1`, the z-score falls from 0.0526 to -0.123.

First: Cc1cc([N+](=O)[O-])cc(C)c1OCC(=O)N/N=C/c1ccc(OC(=O)c2ccccc2Br)cc1
Second: Cc1ccc2nc(N3C(=O)C(O)=C(C(=O)c4ccco4)C3c3cccs3)sc2c1 (centres undefined)
The z-score of the first is higher: 2.41 for the first, -1.09 for the second.

First: O=C1CC(c2ccccc2)Sc2ccccc2N1 (centres undefined)
Second: CC1CC(=S)Nc2ccccc2N1Cc1ccccc1 (centres undefined)
The z-score of the first is lower: -0.216 for the first, 1.32 for the second.

`C/C(=N/NC(=S)Nc1ccccc1)c1ccc2c(c1)OCO2` was tested, and the z-score was 7.92 (active).
With `C/C(=N\NC(=S)Nc1ccc(F)cc1)c1ccc2c(c1)OCCO2` the z-score was 6.87 (active).
In the case of `CCC1CCCCN1C(=S)NC(=O)c1ccc([N+](=O)[O-])cc1` (centres undefined), the z-score is reported as 9.16 (active).
`O=C(NC(=S)N1CCCc2ccccc21)c1ccc(Br)cc1` was tested, and the z-score was 9.56 (active).
In the case of `O=C(NC(=S)N1CCCc2ccccc21)c1ccc([N+](=O)[O-])cc1`, the z-score is reported as 14.7 (active).
`O=C(NC(=S)N1CCc2ccccc21)c1ccccc1Br` was tested, and the z-score was 11.2 (active).
With `O=C(c1ccccc1)N1CCCc2ccccc21` the z-score was 3.33 (active).
`O=C(NC(=S)N1CCc2ccccc21)c1ccccc1` was tested, and the z-score was 7.58 (active).
For `CC12CCC(C(=O)N3CCCc4ccccc43)(CC1=O)C2(C)C` (centres undefined), the z-score was 3.5 (active).
`O=C(NC(=S)N1CCCc2ccccc21)c1ccccc1` was tested, and the z-score was 4.54 (active).
`O=C(NC(=S)N1CCCc2ccccc21)c1ccc(Cl)cc1` was tested, and the z-score was 15.6 (active).
In the case of `CC1CSc2ccccc2NC1=S` (centres undefined), the z-score is reported as 3.72 (active).

Reference: PubChem BioAssay AID488969 (Vanderbilt High Throughput Screening Facility, 2010)
